Screens deposited in PubChem by ICCB-Longwood Screening Facility, Harvard Medical School.
AID504770 = growth inhibition of E. coli YBA685, primary screen, V. cholerae RctB inhibitors; hit rate 0.27% among 130,000; E. coli YBA685 rctB-dependent plasmid, OD600 growth, 3 h; stronger effect = lower value; z-score (test concentration not listed); in the data active means z-score below about -2, passing the limit was not always enough
PV pol inh = poliovirus RdRp elongation inhibitors, primary screen, biochemical, fluorescence polarization, total intensity | Genome polyprotein (Poliovirus type 1 (strain Mahoney)), P03300 | poliovirus polymerase elongation; stronger effect = lower value | % elongation, % (compound at 16.7 µg/mL) | hit rate 0.66% among 150,000; in the data active means % elongation below about 90%
Target sequence (P03300 1749-2209 limits assumed): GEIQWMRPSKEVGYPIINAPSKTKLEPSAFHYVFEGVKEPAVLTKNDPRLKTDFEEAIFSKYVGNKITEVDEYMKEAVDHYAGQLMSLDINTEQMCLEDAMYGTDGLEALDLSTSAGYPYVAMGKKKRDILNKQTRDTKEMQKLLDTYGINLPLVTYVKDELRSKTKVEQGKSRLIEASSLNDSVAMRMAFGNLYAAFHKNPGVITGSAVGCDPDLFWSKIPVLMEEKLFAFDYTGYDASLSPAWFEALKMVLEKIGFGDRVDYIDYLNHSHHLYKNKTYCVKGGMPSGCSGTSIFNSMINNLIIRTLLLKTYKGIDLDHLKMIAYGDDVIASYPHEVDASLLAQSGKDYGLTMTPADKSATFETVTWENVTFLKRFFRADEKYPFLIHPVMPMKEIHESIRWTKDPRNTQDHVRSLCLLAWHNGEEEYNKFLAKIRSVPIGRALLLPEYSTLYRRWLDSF
MbtI inh = MbtI salicylate synthase inhibitors, primary screen, biochemical, fluorescence intensity; purified MbtI enzyme, fluorescence intensity read-out; inhibition, % (concentration not given with the values); AID 493033, 2011; hit rate 0.89% among 100,000; in the data active means inhibition mostly above about 56%, no sharp cut-off; inactive means mostly below about 77%
MenB inh = M. tuberculosis MenB inhibitors, primary screen, biochemical, absorbance. MenB enzyme assay, absorbance read-out. inhibition, % (concentration not given with the values). hit rate 0.43% among 100,000; in the data active means inhibition above about 21%, passing the limit was not always enough
Large screens that a line does not name were inactive. Hits are enriched below; roughly 1.5% of the tested compounds scored in any of these assays.

CCOc1ccc(NC(=O)Cc2cccc3c(S(=O)O)cccc23)cc1	MbtI inh 65
Cc1ccc(C)c(C(=O)CSc2nc3nc(C)cc(C)c3c(=O)[nH]2)c1	none
N#CCn1cc(/C=C2\C(=O)NC(=O)N(c3cccc(F)c3)C2=O)c2ccccc21	MbtI inh 74
Nn1c(Cc2ccccc2)n[nH]c1=S	MbtI inh 99
CCOc1ccc(/C=C(\C#N)C(=O)Nc2sc3c(c2C(=O)OC)C(C(=O)OC)CC3)cc1OC (stereo not given)	PV pol inh 73.0 (no result: AID504770, MbtI inh, MenB inh)
CC1Cc2ccccc2N1C(=O)C1CCN(S(=O)(=O)c2ccc(-n3cnnn3)cc2)CC1 (stereo not given)	MenB inh 39.3
N#Cc1cccc(NC(=S)NC(=O)c2cccs2)c1	none
C1CNC(C23CC4CC(CC(C4)C2)C3)=N1	none
O=c1cc(-c2ccccc2)oc2cc(Cl)ccc12	none (no result: PV pol inh, MbtI inh, MenB inh)
O=c1cc(O)c2ccccc2[nH]1	none
N#Cc1c(N)cc(N)[nH]c1=S	MbtI inh 96.8
Cc1[nH]c(=S)[nH]c1Cc1ccccc1	MbtI inh 96 (no result: PV pol inh)
CCN(CC)CCC(=O)c1ccc(F)cc1	none (no result: MbtI inh)
N#CCC(=O)c1ccccc1	none (no result: MenB inh)
COC(=O)CCC(=O)Nc1sc(C)c(C)c1C(N)=O	none (no result: PV pol inh, MbtI inh, MenB inh)
O=C1C=C2N(c3ccccc3)CCOC2(O)c2ccccc21 (stereo not given)	PV pol inh 37.0 (no result: MbtI inh)
CNc1nc(-c2ccc3c(c2)CCN3C(=O)C(C)C)cs1	MenB inh 35
CCc1cc(C(=O)O)c(NC(=O)c2ccc(Br)cc2)s1	none (no result: MenB inh)
c1ccc(-c2nnc(SCCN3CCOCC3)o2)cc1	MenB inh 26
CC(=O)OC1CCC2OC1CCC2OC(C)=O (stereo not given)	none
CCCNC(=O)Nc1ccc(Br)cc1F	none
CCN(Cc1ccccc1)CN1C(=O)C2(OCCCO2)c2ccccc21	none
Cc1ccc(C(=O)c2sc(Nc3ccc(F)cc3)c(C#N)c2N)cc1	PV pol inh 77.0 (no result: AID504770, MbtI inh, MenB inh)
Cc1nc2sccn2c1-c1nc(-c2ccc(Br)o2)c(C(=O)c2ccc3c(c2)OCCO3)s1	MbtI inh 98
CCOC(=O)c1c(NC(=O)c2ccc(S(=O)(=O)N(CCOC)CCOC)cc2)sc2c1CC(C)(C)NC2(C)C	PV pol inh 83.0 (no result: AID504770, MbtI inh, MenB inh)
CCOC(=O)C(C#N)=C1C2CC3CC(C2)CC1C3	none (no result: PV pol inh, MbtI inh, MenB inh)
O=C1c2ccccc2C(=O)C1c1cc(=O)[nH]c2ccccc12	PV pol inh 87.0
CN(Cc1cccs1)C(=O)CSc1nnc(-c2ccccc2)n1-c1ccccc1	none
CCOC(=O)c1ccc(N=Cc2ccc(CC)cc2)cc1	none (no result: MbtI inh)
COc1ccc(NC(=O)c2c(NCc3ccc(N(C)C)cc3)sc3c2CCC3)cc1	PV pol inh 86 (no result: AID504770, MbtI inh, MenB inh)
O=C(N1CCC(O)(c2cccnc2)CC1)C12CC3CC(CC(C3)C1)C2	MenB inh 25.4
O=C(N/N=C1/C(=O)c2cccc3cccc1c23)c1ccncc1	PV pol inh 89.0
CCOC(=O)c1c(C)[nH]c(C)c1C(=O)COc1cc(C)nc(C(C)C)n1	none
Cc1ccc2oc(=O)c(/C=C(\O)CC(C)C)nc2c1	MenB inh 69.2
NC(=S)c1cccc(Oc2ccccc2)c1	PV pol inh 87
CCCNC(=O)c1ccc(NC(C)=O)cc1	none (no result: MbtI inh)
Cc1cccc(NC(=O)Nc2cccc(C)c2)c1	none
CN(C)CCC(=O)c1ccc2c(c1)OCO2	none
Cc1ccc(C=C2C(=O)NC(=O)NC2=O)cc1	AID504770 -4.7
CCn1c2ccccc2c2nc(C)sc21	none (no result: MbtI inh)
COc1ccc(C/C(N)=N/O)cc1OC	MenB inh 21
N#Cc1cccc(NC(=O)Nc2cccs2)c1	AID504770 -3.1
Cn1c(=O)c2c(-c3ccc(Cl)cc3)n(CC3CCCO3)cc2n(C)c1=O (stereo not given)	none
COC(=O)c1ccc(-c2ccco2)n1CC(=O)NCc1ccc(Cl)cc1	none
Cc1[nH]c(=S)n(C2CCCCC2)c1C	none
CCOC(=O)N1CCC(NS(=O)(=O)c2csc(C(N)=O)c2)CC1	none
COCc1cc(C)nc2sc3c(=O)[nH]c(-c4ccccc4O)nc3c12	none (no result: MbtI inh)
CC1Sc2cc(S(=O)(=O)NCc3ccccc3)ccc2NC1=O (stereo not given)	none
